From PubChem
A selection: hits, their analogues and other compounds. The true share with any hit is near 2.8%.
Peg3 prom inh – inhibitors of Peg3 promoter; HeLa PEG-Prom luciferase reporter, luminescence, overnight; inhibition, % at 20 µM; 360,000 tested, 1.7% active;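 active = inhibition of at least 50% at 20 µM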
KKLEB cytotox – counter-screen for CF NF-kB inhibitors: cytotoxicity. KKLEB CF airway cells viability, ATPlite luminescence, overnight; active compounds read low; cells stimulated with P. aeruginosa culture filtrate. 360,000 tested, 0.36% active. activity change (cytotoxicity), % at 5 µM;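 active = corrected activity change at or below -50% at 5 µM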
MITF TRPM1 inh – reduces MITF-dependent TRPM1 promoter luciferase signal; SK-MEL-5 TRPM1 promoter luciferase, 24 h; inhibition, % at 12.5 µM; 330,000 tested, 0.83% active; AID 488899;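 active = mean inhibition across replicates of 60% or more, whatever share of single replicates reaches that level; inconclusive = some that reach 60%, reason not given; inactive = mean inhibition across replicates below 60%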
HIF-2a inh – inhibitors of HIF-2a; 786-0 RCC cells HIF-2a reporter, luciferase luminescence, overnight; inhibition, % at 18.8 µM; 360,000 tested, 0.72% active; AID 624352;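 active = inhibition of the luminescence signal of 40% or more relative to plate controls, in a single-dose primary screen at 18.75 µM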
Shn3 3UTR inh – Schnurri-3 reporter inhibition in Clone20 osteoblasts. inhibition, % at 12.5 µM. Clone20 osteoblast Shn3 3'UTR firefly luciferase, 24 h. 360,000 tested, 0.52% active. AID 588674;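 active = mean inhibition of at least 75% with every replicate also reaching 75%; inconclusive = mean inhibition at least 75% but some replicate below; inactive = mean inhibition below 75%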;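 note: 0% = median of neutral control wells and 100% = pilot-screen positive control compound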
CF NFkB block – inhibitors of cystic fibrosis induced NF-kB. inhibition, % at 5 µM. AID 588850. KKLEB NF-kB-GFP reporter, PAF-induced, GFP fluorescence overnight. 360,000 tested, 0.86% active;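 active = at least 50% inhibition at 5 µM, scaled per plate between neutral and stimulator controls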;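 note: PAF is a Pseudomonas aeruginosa culture filtrate used as stimulus; plate controls were PAF-stimulated DMSO wells for no effect and unstimulated DMSO wells for full effect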
Mdm2-MdmX confirm – confirmation of inhibitors of human Mdm2/MdmX interaction, set 2. shares compounds with HIF-2a inh. SaOS-2 split-luciferase Mdm2/MdmX complementation, luminescence. inhibition, % at 8 µM. 740 tested, 99% active;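 active = mean inhibition of the luminescence signal across two replicates at or above 26 percent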
Target sequence (O15151 whole entry, looked up): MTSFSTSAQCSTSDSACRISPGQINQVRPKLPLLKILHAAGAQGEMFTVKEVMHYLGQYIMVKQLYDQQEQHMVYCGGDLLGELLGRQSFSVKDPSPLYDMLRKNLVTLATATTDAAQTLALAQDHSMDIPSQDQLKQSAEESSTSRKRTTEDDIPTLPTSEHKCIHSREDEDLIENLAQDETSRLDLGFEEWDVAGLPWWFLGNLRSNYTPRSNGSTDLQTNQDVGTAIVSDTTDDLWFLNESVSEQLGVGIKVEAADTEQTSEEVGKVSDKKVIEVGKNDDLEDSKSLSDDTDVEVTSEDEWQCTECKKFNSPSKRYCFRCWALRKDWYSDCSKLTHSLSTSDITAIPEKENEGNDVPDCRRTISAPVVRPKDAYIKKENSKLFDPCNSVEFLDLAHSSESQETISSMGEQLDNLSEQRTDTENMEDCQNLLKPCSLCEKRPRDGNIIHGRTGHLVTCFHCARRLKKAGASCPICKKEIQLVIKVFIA
Target sequence (Q00987 whole entry, looked up): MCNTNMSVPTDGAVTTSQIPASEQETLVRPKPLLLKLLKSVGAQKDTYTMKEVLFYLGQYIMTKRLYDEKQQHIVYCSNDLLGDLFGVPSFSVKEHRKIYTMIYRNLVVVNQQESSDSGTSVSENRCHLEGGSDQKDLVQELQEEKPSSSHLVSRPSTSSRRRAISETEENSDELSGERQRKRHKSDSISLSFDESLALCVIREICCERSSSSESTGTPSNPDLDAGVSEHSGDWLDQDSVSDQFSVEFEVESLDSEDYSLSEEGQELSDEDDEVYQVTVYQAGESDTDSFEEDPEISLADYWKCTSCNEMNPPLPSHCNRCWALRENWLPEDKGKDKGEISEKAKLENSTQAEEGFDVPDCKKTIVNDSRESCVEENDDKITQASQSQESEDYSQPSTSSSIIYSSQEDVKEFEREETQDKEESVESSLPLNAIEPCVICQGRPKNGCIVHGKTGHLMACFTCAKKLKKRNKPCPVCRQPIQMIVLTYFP
HIF-2a conf – HIF-2a inhibition, single concentration confirmation; shares compounds with HIF-2a inh; 1,800 tested, 56% active; inhibition, % at 18.8 µM; 786-0 RCC cells, HIF-2a luciferase reporter luminescence, overnight;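 active = mean inhibition across four replicates of at least 40 percent at the single tested concentration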
HIF-1a cs – inhibits HIF-1a reporter, a counter-screen for HIF-2a inhibitors. shares compounds with HIF-2a inh. MiaPaCa-2 HIF-1a luciferase reporter, desferoxamine, overnight. inhibition, % at 18.8 µM. 1,800 tested, 72% active;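 active = mean inhibition of the reporter signal across four replicates at the single tested dose of 50% or more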
Active calls of the source: *; ? = inconclusive; nt = not tested or not shown.

SMILES	Peg3 prom inh	KKLEB cytotox	MITF TRPM1 inh	HIF-2a inh	Shn3 3UTR inh	CF NFkB block	HIF-2a conf	HIF-1a cs	others
CCN(CC)CCC12CC(C)OC1=Nc1ccccc1NC2=O (stereo not drawn)	4	14	nt	8	-16	-22	nt	nt
COc1ccc(C2/C(=C(\O)c3ccc4c(c3)CC(C)O4)C(=O)C(=O)N2Cc2cccnc2)c(OC)c1 (stereo not drawn)	10	10	7	15	-11	-11	nt	nt
COc1ccccc1NS(=O)(=O)c1cccc(C(=O)NCC(c2cccs2)N2CCOCC2)c1 (stereo not drawn)	8	2	3	12	8	-11	nt	nt
CC1CCc2nc(NC(=O)c3ccco3)sc2C1 (stereo not drawn)	18	-31	32	43*	49	-18	72*	88*
O=C(Cc1ccc(NC(=O)C2CCN(C(=O)C3CCCC3)CC2)cc1)Nc1cccc(C(=O)N2CCCCC2)c1	-3	15	-2	2	1	-12	nt	nt
COc1cc(/C=C(/C#N)c2nc3ccccc3[nH]2)ccc1OCC(=O)Nc1ccccc1C(C)C	5	5	-4	-11	-2	0	nt	nt	Mdm2-MdmX confirm=101*
Nc1c(N(C(=O)Nc2ccc(Cl)c(Cl)c2)C2CCCC2)c(=O)[nH]c(=O)n1Cc1ccccc1	48	-27	77*	40*	30	19	11	103*
CCOC(=O)C1CCCN(C(=O)c2cc(S(=O)(=O)N3CCCCC3)c[nH]2)C1 (stereo not drawn)	20	2	nt	10	-21	-17	nt	nt
CSc1ccccc1NC(=O)c1ccccc1C	3	11	-1	-4	-5	-6	nt	nt
CC(C)(C)c1cc(C(=O)NN)n(Cc2ccc(F)cc2)n1	5	-15	6	13	-2	9	nt	nt
COCC(=O)OCC(=O)N1N=C(c2ccc(Cl)cc2)CC1c1ccco1 (stereo not drawn)	-7	11	11	5	-4	14	nt	nt
COc1cc2c3nnc(-c4ccc(F)cc4)c-3cn(Cc3ccccc3)c2cc1OC	103*	11	nt	-24	24	-348	nt	nt	Mdm2-MdmX confirm=103*
COCc1ccc(CN2CCCC(C(=O)Nc3ccc(-c4cscn4)cc3)C2)o1 (stereo not drawn)	7	-8	7	-3	-15	5	nt	nt
Cc1ccc(NC(=O)CCC(=O)N/N=C/c2coc3ccccc3c2=O)cc1	24	-5	5	53*	8	11	-7	16
CCOC(=O)Cc1csc(NC(=S)NC(=O)c2ccccc2C)n1	-8	3	-4	54*	1	6	58*	17
CN(CC(=O)Nc1ccc(F)cc1[N+](=O)[O-])C1CCS(=O)(=O)C1 (stereo not drawn)	-3	-13	11	-17	-2	-13	nt	nt
COc1cc(CCC(=O)Nc2nccs2)cc(OC)c1OC	2	7	-6	6	4	-5	nt	nt
CN(C)c1ccc(C(=O)N/N=C/c2cc(Br)cc(Br)c2O)cc1	59*	4	nt	3	nt	16	nt	nt	Mdm2-MdmX confirm=89*
Cc1ccc(C(=O)N/C(=C\c2ccc(-c3ccc(Br)cc3)o2)C(=O)NCCCN(C)C)cc1	109*	-19	107*	33	6	15	nt	nt	Mdm2-MdmX confirm=103*
Cc1cc(N2CCCCC2)nc(NCc2ccccc2)n1	38	-20	43	47*	88*	6	18	60*
CC1(C(=O)NS(=O)(=O)c2ccc(C#N)cc2)CCN1C(=O)Cc1ccccc1Cl (stereo not drawn)	6	-2	nt	11	10	-18	nt	nt
O=[N+]([O-])/C=C/c1cn(Cc2ccc(Cl)cc2)c2ccccc12	81*	5	26	51*	89*	25	29	85*
CC(C)c1ccc(N2C(=O)CC(NNC(=O)c3cccnc3)C2=O)cc1 (stereo not drawn)	9	-1	6	11	8	17	nt	nt
O=[N+]([O-])c1ccc(N=Nc2ncc[nH]2)cc1	107*	-7	15	-23	73	75*	nt	nt	Mdm2-MdmX confirm=103*
CC1CCCN(CCCN2C(=O)C3C(C(=O)Nc4cccc(Cl)c4)C4C=CC3(O4)C2C(=O)NC2CCCCC2)C1 (stereo not drawn)	-13	-4	-15	12	5	4	nt	nt
SMILES	Peg3 prom inh	KKLEB cytotox	MITF TRPM1 inh	HIF-2a inh	Shn3 3UTR inh	CF NFkB block	HIF-2a conf	HIF-1a cs	others
CN(C)c1ncnc2c1ccn2C1OC(CO)C(O)C1O (stereo not drawn)	8	-63*	4	44*	88*	36	34	27
CC(=O)OCCNC(=O)Cn1cnc2c1c(=O)n(C)c(=O)n2C	3	-27	-8	8	-46	14	nt	nt
CC(C)(C)OC(=O)N[C@H](C(=O)OC(C)(C)C)c1ccc2ccccc2c1	-6	2	-2	17	7	30	nt	nt
Cc1ccc(/C=C2/Sc3ccc(C(=O)NCCN4CCOCC4)cc3NC2=O)cc1	5	-2	-20	-21	5	-7	nt	nt
CC(C)C(=O)NC(c1cccc([N+](=O)[O-])c1)c1ccc2cccnc2c1O (stereo not drawn)	63*	-9	62*	20	89*	8	nt	nt	Mdm2-MdmX confirm=88*
CCC1(c2ccccc2)NC(=O)N(CC(=O)Nc2ccc(OC)nc2)C1=O (stereo not drawn)	13	4	-1	12	-2	-41	nt	nt
Cc1ccccc1-c1cc2nc(Oc3ccc4c(c3)OCO4)n(C)c(=O)c2s1	13	-20	nt	5	0	32	nt	nt
Nc1ccn([C@@H]2O[C@H](CNCc3cnc(N4CCOCC4)s3)[C@@H](O)[C@H]2O)c(=O)n1	-7	5	nt	-5	-4	-6	nt	nt
CC(OC(=O)/C=C/c1ccco1)C(=O)Nc1cccc([N+](=O)[O-])c1 (stereo not drawn)	7	6	13	15	25	-8	nt	nt
Cn1c(=O)c2ccccc2n(CC(=O)N2CCCc3ccccc32)c1=O	8	0	5	14	3	-2	nt	nt
COc1ccc(C(=O)/C=C2\Sc3ccccc3N2C)cc1	-218	-2	-9	-181	-87	-3	nt	nt
Cc1ccc(-c2nc(NC(=O)c3nn(C)cc3[N+](=O)[O-])sc2C)cc1C	109*	-38	79*	66*	93*	23	1	105*	Mdm2-MdmX confirm=100*
O=C(O)COc1ccc(-c2nccc(-c3ccccn3)n2)cc1	-40	-2	45	87*	21	-3	90*	59*
CCOC(=O)c1c(NC(=O)c2ccc(N3C(=O)[C@@H]4[C@H](C3=O)[C@H]3C=C[C@@H]4C3)cc2)sc2c1CCCC2	21	-8	-4	2	11	18	nt	nt
